Drawing on PubChem BioAssay, this text covers activation, outcome and potentiation for 14 molecules.

For some assays here: Potency and affinity values are given separately. Calls of active or inactive are those of the source.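 The calls were made as follows, unless noted: active = fluorescence ratio normalized to control raised more than 50% in primary screen plus both repeat runs; inactive = the rest.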

The test system of experiment [1] is TRPC4 beta (transient receptor potential cation channel C4), mouse. Kind of experiment: activators of mouse TRPC4 channel, confirmation, cell-based, Fluo4 calcium, HEK293 TRPC4beta/mu-opioid, duplicates, 10 µM (AID 2426).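 As to activation: percent rise of integrated ratio over buffer wells lacking compound which define 0%.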 The note with it: Fluo4 calcium fluorescence, at 10 µM; stronger effect = higher value.
Experiment [2] deals with transient receptor potential cation channel C4 beta (TRPC4), mouse. Kind of experiment: activators of mouse TRPC4 channel, confirmation, cell-based, second round, Fluo4, HEK293 TRPC4beta/mu-opioid, 1 µM (AID 2461;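 active = primary screen active and over 50% activation in each of two duplicate runs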;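 as to activation: 0% = wells without test compound as baseline of integrated fluorescence ratio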). As to conditions: Fluo4 calcium fluorescence, at 1 µM; stronger effect = higher value.
Experiment [3] has as its system TRPC4 (transient receptor potential cation channel C4 beta), mouse. Kind of experiment: positive allosteric modulators of mouse TRPC4, confirmation, cell-based, second round, Fluo-4, HEK293 TRPC4beta/mu-opioid, 1 µM (AID 2554;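 active = primary screen hit whose fluorescence ratio, in both repeats, exceeds the weak agonist control mean by 3 SD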). As to conditions: DAMGO EC20, Fluo-4 calcium flux, at 1 µM; stronger effect = higher value.
In experiment [4] the test system is TRPC4 beta (transient receptor potential cation channel C4), mouse. Kind of experiment: positive allosteric modulators of mouse TRPC4, confirmation, cell-based, Fluo-4, HEK293 TRPC4beta/mu-opioid (AID 2555;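 active = primary screen hit whose calcium fluorescence ratio, in both repeats, exceeds the weak agonist control mean by 3 SD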). As to conditions: DAMGO EC20, Fluo-4 calcium flux, at 10 µM; stronger effect = higher value. A general note: Calcium assays in cells follow changes in intracellular calcium, usually with a dye or a luminescent sensor.

Experiment [5] has as its target Short transient receptor potential channel 4 (Mus musculus) (UniProt Q9QUQ5). Kind of experiment: inhibitors of mouse TRPC4 channel, confirmation, cell-based, Fluo4, HEK293 TRPC4beta/mu-opioid (AID 2636;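 active = calcium signal cut by more than 3 SD below the full-agonist control yet still positive, in both repeats and the earlier primary screen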). As to conditions: DAMGO, Fluo4 calcium flux, at 10 µM; stronger effect = higher value.
Experiment [6] has the same target. Kind of experiment: inhibitors of mouse TRPC4 channel, confirmation, cell-based, second round, Fluo4, HEK293 TRPC4beta/mu-opioid, 1 µM (AID 2637;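 active = calcium signal ratio cut to more than 3 SD under the fully stimulated control mean yet still positive, in both repeats and the primary screen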). As to conditions: Fluo4 calcium flux, DAMGO, at 1 µM; stronger effect = higher value.
Experiment [7] has the same target. Kind of experiment: TRPC4 positive allosteric modulators, dose response, cell-based, HEK293 TRPC4/mu-opioid, Fluo-4 calcium, EC20 DAMGO (AID 434941;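 active = earlier screen potentiator hit that boosts the TRPC4 ion channel at some dose, with a dose response; inactive = no potentiation, no dose response, or not a prior hit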;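 also: calcium entry triggered by an EC20 dose of DAMGO at the co-expressed mu-opioid receptor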).
Experiment [8] shares this target. Kind of experiment: mouse TRPC4 channel inhibitors, dose response, cell-based, HEK293 TRPC4/mu-opioid, Fluo-4 calcium (AID 434942;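 active = primary screen inhibitor hit that blocks the TRPC4 channel at some tested dose, yielding a dose curve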).
Experiment [9] deals with Short transient receptor potential channel 6 (Mus musculus) (UniProt Q61143). Kind of experiment: inhibition of mouse TRPC6 channel, confirmation, selectivity assay for TRPC4 inhibitor project, cell-based, HEK293, membrane potential dye, duplicate (AID 434948;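 active = active in primary screen and both duplicates, each dropping signal beyond three positive-control SD with fluorescence still positive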). The note with it: HEK293 TRPC6, membrane potential dye fluorescence, at 10 µM, stimulated with maximal-effect acetylcholine; stronger effect = higher value.

Experiment [10] has the same target. The experiment is described as follows: activation of mouse TRPC6 channel, confirmation, selectivity assay for TRPC4 activator project, cell-based, HEK293, membrane potential dye, duplicate (AID 434950;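 active = membrane potential signal rise above negative control mean plus 3 SD in both duplicates, also active in the earlier TRPC4 screen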;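 as to activation: 0% = buffer only wells and 100% = acetylcholine maximal-effect wells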). The note with it: HEK293 TRPC6, membrane potential fluorescence, at 10 µM; stronger effect = higher value.
The target is the same in experiment [11]. Kind of experiment: TRPC6 potentiation by TRPC4 potentiator hits, confirmation, selectivity assay for TRPC4 potentiator project, HEK293 cells, membrane potential dye, duplicate (AID 434952;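 active = compound raising the membrane signal above positive-control mean plus 3 SD in both repeats, and a primary screen hit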). The note with it: HEK293 TRPC6, membrane potential dye fluorescence, at 10 µM, maximal acetylcholine added after compound; stronger effect = higher value.
Experiment [12] addresses Short transient receptor potential channel 4 (Mus musculus) (UniProt Q9QUQ5). The experiment is described as follows: calcium flux activators in TRPC4/5HT1a cells, counter-screen for TRPC4 activator project, cell-based, second counter screen, HEK293 TRPC4/5HT1a, Fluo-4 (AID 434977;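 active = calcium signal rise above buffer-control mean plus 5 SD in both duplicates, and also a hit in the primary screen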;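 as to activation: plate controls were assay buffer for no effect and maximal serotonin response for full effect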). As to conditions: Fluo-4 calcium flux, at 10 µM; stronger effect = higher value.
A short description of experiment [13]: calcium flux inhibitors in TRPC4/5HT1a cells, confirmation, counter-screen for TRPC4 inhibitor project, cell-based, second counter screen, HEK293 TRPC4/5HT1a, Fluo-4 (AID 434978;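 active = primary screen active whose calcium signal fell more than 3 SD beyond the full-serotonin control mean in both duplicate plates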;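 also: serotonin given first at submaximal then at maximal dose after compound preincubation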). As to conditions: Fluo-4 calcium flux, at 10 µM, serotonin added to trigger calcium flux; stronger effect = higher value.
Experiment [14] deals with TRPC4 (mouse), co-expressed with 5HT1a in HEK293. Kind of experiment: calcium flux potentiators in TRPC4/5HT1a cells, confirmation, counter-screen for TRPC4 potentiator project, cell-based, second counter screen, HEK293 TRPC4/5HT1a, Fluo-4 (AID 434979;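 active = signal rise over 3 SD above mean of control wells given weak agonist, in both repeats and first screen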). As to conditions: Fluo-4 calcium flux, at 10 µM, serotonin added at its EC20 dose; stronger effect = higher value.
A short description of experiment [15]: calcium flux activation in mu-opioid HEK293 cells, confirmation, counter-screen for TRPC4 activator project, cell-based, HEK293 mu-opioid receptor line (AID 449723;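 active = hit in primary screen, with calcium signal over 5 SD above buffer well mean in both duplicates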;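 also: counter screen cells carry the mu-opioid receptor alone and lack TRPC4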). As to conditions: Fluo-4 calcium fluorescence, at 10 µM; stronger effect = higher value.
Experiment [16] is described as follows: calcium flux enhancement in mu-opioid HEK293 cells, confirmation, counter-screen for TRPC4 allosteric potentiator project, cell-based, HEK293 mu-opioid receptor line (AID 449724;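 active = calcium signal rise more than 3 SD above the low-dose agonist control mean, in both duplicate plates and the primary screen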;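 also: HEK293 cells carrying mu-opioid receptor only with no TRPC4 channel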). The note with it: Fluo-4 calcium flux, at 10 µM, compound added before EC20 DAMGO stimulus; stronger effect = higher value.

Chain of Short transient receptor potential channel 4 (Mus musculus) (Q9QUQ5 whole entry, looked up): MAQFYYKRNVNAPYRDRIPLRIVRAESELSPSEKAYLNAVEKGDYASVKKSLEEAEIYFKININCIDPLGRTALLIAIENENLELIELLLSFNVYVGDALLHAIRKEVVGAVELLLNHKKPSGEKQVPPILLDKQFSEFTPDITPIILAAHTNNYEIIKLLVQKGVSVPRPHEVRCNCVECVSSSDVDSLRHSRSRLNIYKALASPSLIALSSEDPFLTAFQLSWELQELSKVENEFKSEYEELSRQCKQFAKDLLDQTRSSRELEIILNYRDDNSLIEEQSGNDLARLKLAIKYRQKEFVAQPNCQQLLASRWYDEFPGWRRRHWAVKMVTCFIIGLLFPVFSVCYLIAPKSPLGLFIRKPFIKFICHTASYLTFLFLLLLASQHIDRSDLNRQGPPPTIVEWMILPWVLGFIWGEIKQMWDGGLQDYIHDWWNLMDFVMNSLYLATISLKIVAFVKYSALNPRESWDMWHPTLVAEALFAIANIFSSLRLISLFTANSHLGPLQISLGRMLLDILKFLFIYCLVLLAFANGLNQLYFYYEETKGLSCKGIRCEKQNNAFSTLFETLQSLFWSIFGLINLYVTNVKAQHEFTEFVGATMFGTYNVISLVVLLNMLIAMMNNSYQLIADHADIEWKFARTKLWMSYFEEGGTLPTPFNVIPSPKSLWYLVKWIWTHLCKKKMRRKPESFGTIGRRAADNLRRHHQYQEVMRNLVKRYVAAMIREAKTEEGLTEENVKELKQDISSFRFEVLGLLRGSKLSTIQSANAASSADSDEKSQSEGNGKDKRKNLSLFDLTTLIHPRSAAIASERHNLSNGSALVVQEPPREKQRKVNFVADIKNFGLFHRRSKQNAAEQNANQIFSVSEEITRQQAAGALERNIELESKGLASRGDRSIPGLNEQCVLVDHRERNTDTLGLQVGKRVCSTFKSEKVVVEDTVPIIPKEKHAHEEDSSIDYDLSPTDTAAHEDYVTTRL
Chain of Short transient receptor potential channel 6 (Mus musculus) (Q61143 whole entry, looked up): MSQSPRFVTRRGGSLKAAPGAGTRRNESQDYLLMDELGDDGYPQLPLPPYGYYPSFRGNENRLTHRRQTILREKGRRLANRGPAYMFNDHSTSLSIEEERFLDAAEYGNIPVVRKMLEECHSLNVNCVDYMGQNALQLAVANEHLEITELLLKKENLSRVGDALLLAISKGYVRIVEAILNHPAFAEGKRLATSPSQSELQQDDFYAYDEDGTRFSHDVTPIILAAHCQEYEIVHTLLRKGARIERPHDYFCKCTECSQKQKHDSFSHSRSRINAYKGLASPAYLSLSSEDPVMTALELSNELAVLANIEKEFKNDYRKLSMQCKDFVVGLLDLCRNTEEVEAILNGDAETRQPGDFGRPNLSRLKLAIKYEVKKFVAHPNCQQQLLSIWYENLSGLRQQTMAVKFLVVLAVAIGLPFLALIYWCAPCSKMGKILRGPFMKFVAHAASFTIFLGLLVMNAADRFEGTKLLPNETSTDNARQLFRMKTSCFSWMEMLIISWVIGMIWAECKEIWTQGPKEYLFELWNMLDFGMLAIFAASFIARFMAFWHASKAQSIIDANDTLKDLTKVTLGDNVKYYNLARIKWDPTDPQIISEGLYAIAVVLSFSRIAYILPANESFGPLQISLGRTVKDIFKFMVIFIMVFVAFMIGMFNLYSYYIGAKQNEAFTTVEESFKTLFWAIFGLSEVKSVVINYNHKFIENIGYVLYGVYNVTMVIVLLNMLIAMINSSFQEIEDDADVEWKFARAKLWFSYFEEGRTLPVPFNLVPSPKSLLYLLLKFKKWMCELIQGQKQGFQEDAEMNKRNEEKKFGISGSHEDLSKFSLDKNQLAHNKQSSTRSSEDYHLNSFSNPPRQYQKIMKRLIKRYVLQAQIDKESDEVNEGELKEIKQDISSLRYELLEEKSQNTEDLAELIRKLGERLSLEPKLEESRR

On to `Cc1csc2c(N3CCN(C(=S)Nc4ccc(C(F)(F)F)cc4)CC3)ncnc12`, for which the activation was 102% (active) in experiment [1], 55% (active) in [2] and 48.2% (active) in experiment [12]. Further, the outcome in experiment [3], in experiment [4], in [5], in experiment [6], in experiment [7] and in experiment [8] was inactive. In addition, the outcome in experiment [9], in [10], in experiment [11], in experiment [13], in experiment [14] and in [15] was inactive. In addition, the result in experiment [16] was inactive.

Regarding `O=C1c2ccccc2S(=O)(=O)c2cc(C(=O)N(c3ccccn3)c3ccccn3)ccc21`, the results for the activation in experiment [1], in [12] and in experiment [15] were 107% (active), 99.8% (active) and 25.6% (active), respectively. The outcome in experiment [2], in experiment [3], in [4], in experiment [5], in experiment [6] and in [7] was inactive. Further, the outcome in experiment [8], in [9], in experiment [10], in experiment [11], in experiment [13] and in [14] was inactive. Further, the result in [16] was inactive.

On to `CC[C@@H](C)[C@H](CNC)NC[C@@H](Cc1cccc2ccccc12)NCCc1cccc(C(F)(F)F)c1`, for which the activation in [1] is 127% (active); in [10], 29% (active); in experiment [12] it was 111% (active); in [15], 25.7% (active). Besides, the outcome in experiment [2], in experiment [3], in experiment [4], in experiment [5], in experiment [6] and in experiment [7] was inactive. Besides, the outcome in [8], in [9], in experiment [11], in experiment [13], in [14] and in experiment [16] was inactive.

With `Cc1cccc(OCCC(=O)NCC(c2ccccc2)N(C)C)c1` (centres undefined), the result in experiment [1], in [2], in experiment [3], in experiment [4], in experiment [5] and in experiment [6] was inactive. The outcome in [7], in [8], in experiment [9], in [11], in experiment [12] and in experiment [13] was inactive. The outcome in experiment [14], in [15] and in [16] was inactive. In addition, the activation in [10] was 52% (active).

As to `CN(C)CCCN(C(=O)c1ccc(S(=O)(=O)N2CCc3ccccc3C2)cc1)c1nc2ccc(F)cc2s1`, the outcome in experiment [1], in [2], in experiment [3], in experiment [4], in experiment [5] and in experiment [6] was inactive. For the same molecule, the outcome in experiment [7], in experiment [8], in experiment [9], in [10], in experiment [11] and in experiment [12] was inactive. Also, the outcome in experiment [13], in [14], in experiment [15] and in experiment [16] was inactive.

As to `COc1ccc(C(CNc2ncnc3sc(C)c(C)c23)N(C)C)cc1` (centres undefined), the activation in experiment [1] was 227% (active); in [2] it was 113% (active). For the same molecule, the result in experiment [3], in experiment [4], in [5], in [6], in [7] and in experiment [8] was inactive. Besides, the call in experiment [9], in [10], in experiment [11], in [12], in experiment [13] and in [14] was inactive. The result in [15] and in [16] was inactive.

For `CN1CCN(C(=O)c2cccn(Cc3c(Cl)cccc3Cl)c2=O)CC1`, the activation in experiment [1] was 147% (active); in [2], 88% (active); in experiment [12], 42.6% (active). Also, the outcome in [3], in [4], in experiment [5], in experiment [6], in experiment [7] and in experiment [8] was inactive. Also, the molecule was called inactive in experiment [9], in experiment [10], in experiment [11], in [13], in [14] and in experiment [15]. In addition, the result in [16] was inactive.

For the molecule `CCOC(=O)C1(Cc2ccccc2)CCN(Cc2cn[nH]c2-c2ccccc2)CC1`, the activation in experiment [1] is 192% (active); in [10], 76% (active). Also, the result in [2], in [3], in experiment [4], in experiment [5], in [6] and in [7] was inactive. Moreover, the result in [8], in [9], in experiment [11], in experiment [12], in experiment [13] and in experiment [14] was inactive. For the same molecule, the result in [15] and in experiment [16] was inactive.

As to `O=C(NCCNC1CCC(c2ccccc2)CC1)c1cccs1` (centres undefined), the activation in experiment [1] was 169% (active); in [2], 95% (active); in experiment [10] it was 66% (active); in experiment [12], 103% (active). Also, the result in experiment [3], in experiment [4], in experiment [5], in [6], in experiment [7] and in experiment [8] was inactive. Moreover, the molecule was called inactive in [9], in [11], in [13], in experiment [14], in [15] and in [16].

In the case of `Cc1sc(NC(=O)c2ccccc2)c(C(=O)NCCN(C)C)c1C`, the activation in experiment [1] was 128% (active); in [12], 12.1% (active). Also, the outcome in experiment [2], in [3], in experiment [4], in experiment [5], in [6] and in [7] was inactive. In addition, the result in [8], in [9], in experiment [10], in experiment [11], in experiment [13] and in experiment [14] was inactive. For the same molecule, the result in experiment [15] and in experiment [16] was inactive.

`O=[N+]([O-])c1cc(C(F)(F)F)ccc1N1CCCNCC1`: the activation in experiment [1] is 77% (active); in experiment [12], 30.2% (active). Besides, the result in [2], in experiment [5], in [6], in [7], in experiment [8] and in experiment [9] was inactive. For the same molecule, the molecule was classed as inactive in experiment [10], in [11], in experiment [13], in [15] and in experiment [16]. The results for the potentiation in experiment [3], in experiment [4] and in experiment [14] were 21% (active), 26% (active) and 30.6% (active), respectively.

As to `CN(CCOc1ccc(Br)cc1)CC(O)c1ccccc1` (centres undefined), the values for the activation in [1], in experiment [10] and in [12] were 71% (active), 41.5% (active) and 12.6% (active), respectively. The outcome in experiment [2], in [3], in experiment [4], in experiment [5], in experiment [6] and in experiment [7] was inactive. Further, the result in [8], in [9], in experiment [11], in [13], in [14] and in [15] was inactive. In addition, the result in experiment [16] was inactive.

As for `O=C(CC1C(=O)NCCN1Cc1ccc(-c2ccccc2)cc1)NCCc1ccccn1` (centres undefined), the activation in [1] was 142% (active); in [12], 34% (active). Besides, the outcome in [2], in experiment [3], in experiment [4], in [5], in [6] and in [7] was inactive. For the same molecule, the result in experiment [8], in experiment [9], in experiment [10], in [11], in experiment [13] and in [14] was inactive. Further, the outcome in [15] and in experiment [16] was inactive.

Turning to `Cc1cc(N2CCN(C)CC2)ccc1NC(=O)c1ccc(-c2ccc(Cl)cc2)o1`, the result in experiment [1], in [2], in experiment [3], in experiment [4], in experiment [5] and in [6] was inactive. For the same molecule, the outcome in experiment [7], in experiment [8], in experiment [9], in experiment [10], in experiment [11] and in [12] was inactive. Besides, the result in experiment [13], in experiment [14], in experiment [15] and in [16] was inactive.
